Bioassay records as filed in PubChem BioAssay.
Rows were chosen to be rich in hits. Some 5.7% of all compounds tested hit in one or more screens of this group.
ATXN2 expr inh: ATXN2 expression inhibition. HEK-293 ATXN2-luciferase reporter, luminescence, 24 h. Potency, µM (top dose mostly 57 µM), for inactives: at the top dose activity change, negative = inhibition, most hits filed as inhibitors. hit rate 0.72% among 360,000; note: potency is the fitted concentration of half-maximal effect; % is set by controls: 0 for no effect and ±100 for the full control effect; nearly all actives have a fitted effect of over 55% in size
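ATXN2-luciferase reporter cells (luciferase flanked by upstream and downstream ATXN2 gene portions) were treated 24 h at 37 °C with compounds at up to 57 uM. SteadyGlo luminescence gave expression; GF-AFC fluorescence gave viability.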
S2 tox: viability counter-screen for ATXN expression inhibitors. S2 cells (HEK-293 line with an ATXN2-luciferase reporter) viability, CellTiter-Fluor protease fluorescence, 24 h. Potency, µM (top dose mostly 56.7 µM), most hits filed as cytotoxic. hit rate 0.49% among 400,000; note: potency is the fitted concentration of half-maximal effect; nearly all actives have a fitted effect of over 40% in size
HepG2 viability: HepG2 cytotoxicity, counter-screen for TGF-b inhibitors | HepG2 CAGA-GFP viability, ATP luminescence, 18 h | Potency, µM (series often up to 46.1 µM), for inactives: at the top dose activity change, negative = cytotoxicity, usual class: cytotoxic | hit rate 0.76% among 410,000; note: potency is the fitted concentration of half-maximal effect
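HepG2 CAGA-GFP cells (1000/well, DMEM with 1% FBS) received compound, then TGF-beta at 500 pg/mL final, and were incubated 18 hours at 37 degrees C. Viability was read by CellTiter-Glo luminescence. Media-only wells were set as complete cell-killing and DMSO as no toxicity.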
TGFb inhibitor: TGF-b pathway inhibition | HepG2 CAGA-GFP TGF-b/SMAD3 reporter, GFP fluorescence, 18 h; TGF-beta stimulated, 500 pg/mL final | Potency, µM (highest dose often 46.1 µM), for inactives: top-dose activity, negative = inhibition, hits mostly inhibitors | hit rate 1.2% among 410,000 | AID 588855; note: potency is the fitted concentration of half-maximal effect; % is set by controls: 0 for no effect and ±100 for the full control effect; nearly all actives have a fitted effect of over 65% in size
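GFP signal (ex488/em500-530) from TGF-beta-stimulated HEPG2 CAGA-GFP cells, 500 pg/mL final, 18 h at 37 degrees C in DMEM plus 1% FBS, normalized to unstimulated and DMSO-stimulated controls.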
IL1B secr inh: inhibitors of inflammasome signaling (IL-1 beta secretion); AID 743279; THP-1 LPS/ATP IL-1B secretion, AlphaLISA, 16 h; hits give low values; activity change, % at 57.5 µM; hit rate 4.7% among 360,000; in the data active = activity change below about -50%; inconclusive = mostly about -30% to -49%; note: % is set by controls: 0 for no effect and ±100 for the full control effect
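THP-1 cells pretreated 1 hr with compounds (up to 57.5 uM final), then stimulated with LPS (250 ng/mL final) plus ATP (1.25 mM final); secreted IL-1B measured by AlphaLISA after 16 hr, decreased signal indicating inhibition.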
Active calls of the source: *; i = inactive; u = inconclusive; x = no result given; ! = not confirmed by another sample; [ ] = dose if it differs, or a comment. Unless noted, calls come from the whole dose curve; as a rule, active = well fitted curve in the direction sought with a large enough effect; inconclusive = small, poorly fitted or top-dose-only effect, or another doubt; inactive = no such curve, though single readings can be large; an effect the other way counts as inactive or inconclusive.

SMILES	ATXN2 expr inh	S2 tox	HepG2 viability	TGFb inhibitor	IL1B secr inh
COc1ccccc1/C=C/c1cncc(/C=C/c2ccccc2OC)c1	x	x	-33%	-14%	x
COc1ccc(S(=O)(=O)NCC(c2ccco2)N2CCN(c3ccc(F)cc3)CC2)cc1C (stereo unspecified)	x	x	1%	u	x
CN1C2C=C3C(C#N)=C(N)C(C#N)(C#N)[C@H](c4c(F)cccc4F)[C@H]3C1CC2 (stereo partly specified)	-14%	i	-15%	2%	-93*
Cc1ccc2cc(CN(C(=O)c3cccc(Cl)c3)c3ccccc3)c(=O)[nH]c2c1	8%	i	3%	6%	x
O=C(COc1ccccc1C(=O)Nc1cccc([N+](=O)[O-])c1)Nc1ccc(Br)cc1	x	x	-21%	u	x
OC(c1cc(F)cc(Cl)c1)c1ncc(-c2ccc3ccccc3c2)[nH]1 (stereo unspecified)	-36%	u	-106%	18µM*	5
CCOC(=O)/C=C/C(=O)OCC(=O)Nc1ccc(C)cc1	-9%	i	-17%	-24%	-18
CC1=CC2=NC(=O)/C(=C\c3cccn3CCOc3cc(C)cc(C)c3)C(=N)N2O1	-3%	i	-25%	0%	-56*
C=CCc1cccc(/C=N/NC(=O)C(C)Nc2ccc(C)cc2)c1O (stereo unspecified)	22µM*	i	-70%	u	0
CCOC(=O)c1c(NC(=O)c2ccc(S(=O)(=O)N(CCOC)CCOC)cc2)sc2c1CC(C)(C)NC2(C)C	x	x	-61%	11µM*	x
Cc1cc(N=Nc2c(O)c3ccccc3[nH]c2=O)ccc1N=Nc1ccc(C(=O)N(C)C)cc1	x	i	-75%	13µM*	26
CC(=O)N1N=C(c2ccncc2)CC1c1ccccc1O (stereo unspecified)	-26%	i	3%	u	106
Cc1ccc(-n2cccn2)c(CN2CCCC(C(=O)c3sccc3C)C2)c1 (stereo unspecified)	u	u	-21%	u	-95*
CC(NC(=O)Cc1ccccc1)C(c1ccccc1)N1CCOCC1 (stereo unspecified)	-6%	i	-4%	1%	-64*
C/C(=N\NC(=O)c1cc2ccccc2cc1O)c1cccs1	7%	x	-34%	3%	-50*
Cc1nc(Nc2ccc(Cl)cc2)c2oc3ccccc3c2n1	-10%	i	-27%	-23%	12
CC(C)C(NS(C)(=O)=O)c1nnc2n1CCN(Cc1ccc(C#CC(C)(C)O)cc1)CC2 (stereo unspecified)	x	i	x	x	x
c1ccc(CN2CCC(Nc3nc(-c4ccccc4)nc4ccccc34)CC2)cc1	u	u	-112%	u	-52*
CN(C)c1ccc(/C=C/c2ccnc3ccccc23)cc1Br	x	x	-39%	u	x
CCN1CCCC1CNC(=O)c1cnn(-c2nccc(-c3cccs3)n2)c1C1CC1 (stereo unspecified)	x	i	x	x	x
O=C(CSCC(=O)Nc1ccccc1)N/N=C/c1c(O)ccc2ccccc12	3.2µM*	i	-25%	9%	108
C=CC[C@H](c1ccc(F)cc1)N(CC(C)C)S(=O)(=O)C=C	x	x	-16%	-27%	x
Cc1ccc(Cc2nc3ccccc3nc2SCC(=O)Nc2ccc3c(c2)OCO3)cc1	4%	i	-3%	-10%	x
COc1ccc(S(=O)(=O)Nc2ccc3c(c2)CCC3)cc1	-18%	i	-31%	11µM*	-187*
CCN(CC)c1ccc(/C=C/C2=C3C=CC=CC3NC=C2)cc1 (stereo unspecified)	x	x	-26%	82%	x
SMILES	ATXN2 expr inh	S2 tox	HepG2 viability	TGFb inhibitor	IL1B secr inh
CCOC(=O)c1cc(S(=O)(=O)Nc2ccc(Br)c(C)c2)[nH]n1	2%	i	-44%	-28%	x
CN(c1ccccc1)S(=O)(=O)c1ccc(NC(=O)c2ccccc2)cc1	-2%	i	21%	u	u
Cc1ccn2c(NC3CCCCC3)c(-c3cccc(SC4CCCCC4)c3)nc2c1	u	u	-37%	u	-75*!
CC1(C)CC2C1CCC1(O)CC2(C)CCC1N(O)c1ccc(C(=O)NCCO)cn1 (stereo unspecified)	28µM*	u	-39%	-25%	82
CC(C)CNc1ncnc2c1ncn2[C@H]1CN(CCc2ccccc2)C[C@@H](CO)O1	6%	i	-6%	1%	-71*
CCCCN1C2=NCCCN2c2ccccc21	-19%	i	-2%	-15%	14
Cc1ccc(O)c(-c2n[nH]c3c2C(c2ccccc2F)N(Cc2ccco2)C3=O)c1 (stereo unspecified)	u	x	11µM*	u	x
Oc1cccc(/C=N/Nc2cc(N3CCCC3)nc(N3CCCC3)n2)c1	-19%	u	-30%	u	-102*
c1ccc(CCNc2ncnc3scc(C4COc5ccccc5O4)c23)cc1 (stereo unspecified)	-27%	i	-47%	16µM*	0
Cc1cccc(CNC(=O)c2cnn(-c3nccc(-c4cc5ccccc5o4)n3)c2C2CC2)n1	x	i	x	x	x
CCOc1ccc(NC(=O)C2CCCN(c3nn4cc(-c5ccc(OC)cc5)nc4s3)C2)cc1 (stereo unspecified)	x	x	-9%	u	x
CC(C)(C)OC(=O)N1CCC2(CC1)Oc1ccc(F)cc1C(=O)C21CC(c2ccccc2)=NO1 (stereo unspecified)	-1%	i	-69%	7%	u
NC(COCc1ccccc1)c1csc(Nc2nccc(C(F)(F)F)n2)n1 (stereo unspecified)	3%	i	-1%	12%	0
COC(=O)c1c(NC(=O)c2ccccc2)sc2c1CC(C)(C)NC2(C)C	-11%	i	5%	15%	-3
CCCC(=O)N(CCN1CCOCC1)c1nc2c(C)cccc2s1	3%	i	-9%	4%	-51*
Nc1cc2sc(-c3ccc(C(=O)O)cc3)nc2cc1Cl	-25%	x	-61%	-17%	10
CCCS(=O)(=O)c1ncc(Cl)c(C(=O)N(Cc2ccccc2)Cc2ccco2)n1	x	x	4µM*	8.9µM*	x
